Measured values taken from PubChem BioAssay.
Values joined by “and” are separate entries in the source; they are usually repeats but may differ in a detail not shown here. Equal entries are not always repeated. Where a structure was tested more than once in an assay, its records may differ in their call. Active and inactive are the calls of the source. Unless noted, how the calls were made is not given here.

Assays:
[1] = galactose survival enhancers in mitochondrial complex I cybrids – cell-based, galactose medium, ATP luminescence, primary screen (AID 1645843;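 active means z-score of at least 1.8 in each of two replicates, scored against plate mean and spread of sample wells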;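 further: positive z means more ATP and so rescue of galactose-driven cybrid death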); details: complex I mutant cybrid cells, 72 h, stronger effect = higher value
[2] = growth inhibition, single agents and combos, LFS_MB_1R, cell-based, cisplatin or BGB combos, synergistic combos for chromothripsis tumors (AID 1671452; in the data active means inhibition above about 80%;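 further: cells exposed for 96 hours before readout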); details: LFS_MB_1R medulloblastoma cells, stronger effect = higher value
[3] = growth inhibition, single agents and combos, CRL2098, cell-based, BGB or cisplatin IC20 combos, synergistic combos for chromothripsis tumors (AID 1671454; in the data active means inhibition above about 80%;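 further: cells exposed for 96 h before readout; 0% = vehicle DMSO and 100% = killing by high DMSO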); details: CRL2098 osteosarcoma cells, drug combinations, stronger effect = higher value
[4] = growth inhibition, single agents and combos, HD-MB03, cell-based, BGB or cisplatin IC20 combos, synergistic combos for chromothripsis tumors (AID 1671455; in the data active means inhibition above about 83%;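 further: 0% = vehicle DMSO and 100% = high DMSO as cytotoxic control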); details: HD-MB03 medulloblastoma cells, stronger effect = higher value
[5] = growth inhibition, single agents and combos, UWB1.289, cell-based, BGB or cisplatin combos, synergistic combos for chromothripsis tumors (AID 1671456; in the data active means inhibition above about 80%;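 further: cells exposed to compound for four days; 0% = vehicle DMSO and 100% = killing by high DMSO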); details: UWB1.289 ovarian carcinoma cells, stronger effect = higher value
[6] = growth inhibition, single agents and combos, LFS_MB_2R, cell-based, cisplatin combos, synergistic combos for chromothripsis tumors (AID 1671457; in the data active means inhibition above about 80%;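 further: cells exposed to compound for four days before readout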); details: LFS_MB_2R medulloblastoma cells, stronger effect = higher value
[7] = UWB1.289_BRCA1 ovarian cancer growth, cell-based, BGB or cisplatin combinations (AID 1671459; in the data active means inhibition above about 80%); details: UWB1.289 BRCA1 ovarian carcinoma, drug combinations, stronger effect = higher value
[8] = drug combination toxicity in non-malignant astrocytes – cell-based, BGB or cisplatin IC20 combos, cytotoxicity control for chromothriptic childhood tumor combination screen (AID 1671460; in the data active means inhibition above about 80%;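 further: cells exposed to compounds for 96 hours before viability readout; 0% = vehicle and 100% = killing control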); details: Human astrocytes, viability inhibition, drug combinations, at 0.5 µM, stronger effect = higher value
[9] = blockers of cellular phospholipid synthesis – cell-based, LOPAC library, screen 4, primary screen (AID 1347384); details: animal cells, phospholipid biosynthesis inhibition screen; at 10 µM
[10] = P. berghei load reduction in hepatocytes – cell-based, HepG2, luciferase luminescence, HepG2 viability, primary screen (AID 624349; in the data active means parasite load remaining mostly below about 12%, no sharp cut-off; inactive means mostly above about 10%;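 further: 100% = mean of DMSO negative control wells on the same plate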); details: P. berghei liver stage in HepG2, luciferase luminescence, concentration not given here; parasite load remaining: stronger effect = lower value; viability: measured here: HepG2 viability without parasites
[11] = test system: Hepatitis C virus NS3 helicase; assay: blockers of NS3h binding to ssDNA – biochemical, fluorescence polarization, LOPAC1280 library, primary screen (AID 687035; in the data active means inhibition above about 37%); details: Purified HCV NS3 helicase, Cy5-dT15 ssDNA binding fluorescence polarization; stronger effect = higher value; concentration not given here
[12] = compounds altering Cy5-DNA-NS3h complex signal – biochemical, LOPAC1280, artefact control for HCV NS3 helicase inhibitor project (AID 687037); details: Cy5-DNA-NS3h complex fluorescence interference counterscreen
[13] = compounds altering viability of human ES cells (AID 493140); details: human embryonic stem cell survival screen; stronger effect = higher value;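 further: cells exposed to compounds for four days before counting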
[14] = liver-stage malaria parasite load reduction – cell-based, known kinase inhibitor set, luminescence, hepatoma host viability (AID 624392); details: Plasmodium liver stage in hepatoma cells, luciferase luminescence, concentration not given here; liver cell % of control: measured here: host liver cell viability; parasite % of control: stronger effect = lower value;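 further: infected cells incubated roughly two days before readout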
[15] = compounds altering circadian rhythm period length – cell-based, LOPAC library, luminescence reporter (AID 2774); details: circadian reporter cells, at 7 µM, actives lie on both sides;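 further: values are relative to mean of DMSO wells on each plate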
[16] = chitosan synthesis blockers in C. neoformans – flow cytometry, Cibacron Brilliant Red staining (AID 1347148); details: Cryptococcus neoformans chitosan, stronger effect = lower value; at 10 µM unless noted;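 further: compound exposure lasted three days at 37 degrees C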
[17] = altered dexamethasone sensitivity, NF-kB reporter, cell-based, luciferase, IL-1B stimulus (AID 624486); details: IL-1B + dexamethasone, luminescence; percent of negative control (+Dex): actives lie on both sides, concentration not given here; z-score: measured here: IL-1B alone, no Dex;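 on percent of negative control (+Dex): 100% = mean signal of vehicle control wells on the plate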
[18] = C. elegans survival during P. aeruginosa infection – whole organism (AID 651566);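 further: tested at 14 µM; sign flipped so higher z means a lower ratio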; details: C. elegans killed by P. aeruginosa, survival ratio
[19] = pro-inflammatory signaling induction in mouse macrophages – cell-based, murine, luminescence (AID 652131); details: murine macrophage pro-inflammatory reporter, stronger effect = higher value
[20] = molecular target: NAD(+) hydrolase SARM1 (Homo sapiens) (UniProt Q6SZW1); assay: blocking NAD cleavage by SARM1 SAM-TIR – cell lysate, NAD-Glo luminescence (AID 1508614;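 active means compound whose remaining NAD level is above about 45 nM, limit read from the data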); details: SAM-TIR HEK293T lysate NADase, at 1 µM, stronger effect = higher value
NAD(+) hydrolase SARM1 (Homo sapiens), sequence (Q6SZW1 whole entry, looked up): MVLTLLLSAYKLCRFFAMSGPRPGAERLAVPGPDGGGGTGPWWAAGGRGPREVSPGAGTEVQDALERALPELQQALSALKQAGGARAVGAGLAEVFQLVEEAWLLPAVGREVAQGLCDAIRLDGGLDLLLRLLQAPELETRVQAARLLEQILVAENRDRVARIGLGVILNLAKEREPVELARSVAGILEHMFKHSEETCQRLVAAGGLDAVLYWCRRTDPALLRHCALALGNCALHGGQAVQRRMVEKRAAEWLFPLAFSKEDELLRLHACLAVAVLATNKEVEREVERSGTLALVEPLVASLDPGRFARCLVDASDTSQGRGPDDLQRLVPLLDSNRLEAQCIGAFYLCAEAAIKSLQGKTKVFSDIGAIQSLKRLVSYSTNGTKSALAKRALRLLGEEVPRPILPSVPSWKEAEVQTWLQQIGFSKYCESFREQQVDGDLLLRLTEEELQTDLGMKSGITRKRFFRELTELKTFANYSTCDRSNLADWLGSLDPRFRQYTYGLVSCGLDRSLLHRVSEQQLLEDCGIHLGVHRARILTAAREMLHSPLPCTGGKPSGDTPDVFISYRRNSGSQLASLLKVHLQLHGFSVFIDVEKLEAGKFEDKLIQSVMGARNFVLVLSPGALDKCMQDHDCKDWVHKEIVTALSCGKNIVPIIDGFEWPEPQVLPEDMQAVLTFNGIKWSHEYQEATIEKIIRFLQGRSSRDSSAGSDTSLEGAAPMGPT

[21] = measured here: combination with BGB IC40, at 0.05 µM
[22] = measured here: combination with cisplatin, at 0.5 µM
[23] = measured here: combination with cisplatin, at 5 µM
[24] = measured here: combination with BGB at IC20, at 0.5 µM
[25] = measured here: combination with cisplatin at IC20, at 0.5 µM
[26] = measured here: combo with BGB at IC20, at 0.5 µM
[27] = measured here: combo with cisplatin at IC20, at 0.5 µM
[28] = measured here: inhibition with BGB combination, at 0.05 µM
[29] = measured here: inhibition with cisplatin combination, at 0.05 µM
[30] = BGB combination, concentration series, at 5 µM
[31] = cisplatin combination, concentration series, at 5 µM
[32] = measured here: combo with BGB IC20
[33] = measured here: combo with cisplatin IC20

CCCCCCCCCCCC(CC1OC(=O)C1CCCCCC)OC(=O)C(CC(C)C)NC=O (stereo not drawn)
z-score [1]: -1.84 (inactive)

Nc1ccccc1NC(=O)c1ccc(CNc2nccc(-c3cccnc3)n2)cc1
inhibition ([2]; at 0.5 µM): 42.2% (inactive) | inhibition [2, 21]: -27.8% | inhibition [2, 22]: 50.9% | inhibition [2, 23]: 96.3% | inhibition ([3]; at 0.5 µM): -11.6% (inactive) | inhibition [3, 24]: -25.1% | inhibition [3, 25]: 19.9% | inhibition ([4]; at 0.5 µM): 40.8% (inactive) | inhibition [4, 26]: 31.4% | inhibition [4, 27]: 76.7% | inhibition ([5]; at 0.5 µM): 27.8% (inactive) | inhibition [5, 28]: -18.3% | inhibition [5, 29]: -16.7% | inhibition ([6]; at 0.5 µM): 36.6% (inactive) | inhibition [6, 22]: 45.3% | inhibition [6, 23]: 98.8% | inhibition [7, 30]: 114% | inhibition ([7]; at 0.5 µM): 29.1% (inactive) | inhibition [7, 31]: 120% | inhibition [8]: 24.5% (inactive) | inhibition [8, 32]: 21.7% | inhibition [8, 33]: 17.1%

CN(C)c1ccccc1CN1CCCN(Cc2ccccc2N(C)C)C1c1ccncc1
outcome [9]: inactive

O=C1NC(=O)/C(=C/c2cccc(C(F)(F)F)c2)S1
parasite load remaining [10]: 38.3% (inactive) | viability [10]: 85%

O=C(Nc1cc(Cl)cc2c1[nH]c1cnccc12)c1cccnc1
parasite load remaining [10]: 33.8% (inactive) | viability [10]: 87.1%

C=CC[N+]1([C@H]2C[C@H]3[C@@H]4CC[C@H]5C[C@H](O)[C@@H](N6CCOCC6)C[C@]5(C)[C@H]4CC[C@]3(C)[C@H]2OC(C)=O)CCCC1
parasite load remaining [10]: 25.4% (inactive) | viability [10]: 138% | z-score [1]: 0.25 (inactive)

CS(=O)(=O)c1ccc(C(=O)Nc2ccc(Cl)c(-c3ccccn3)c2)c(Cl)c1
z-score [1]: 0.355 (inactive)

COc1ccc2c(c1)c(C1=C(c3c[nH]c4ccccc34)C(=O)NC1=O)cn2CCCN(C)C
parasite load remaining [10]: 27.6% (inactive) | viability [10]: 93.9%

CN1CC(=O)NC1=NC(=O)Nc1cccc(Cl)c1
inhibition [11]: -2% (inactive) | fluorescence ratio (interference) [12]: 1 (inactive) | outcome [9]: inactive

CN(C(Cc1ccc(OS(=O)(=O)c2cccc3cnccc23)cc1)C(=O)N1CCN(c2ccccc2)CC1)S(=O)(=O)c1cccc2cnccc12 (stereo not drawn)
survival [13]: 94.6 (inactive)

CCN(CCO)CCCOc1ccc2c(Nc3cc(CC(=O)Nc4cccc(F)c4)[nH]n3)ncnc2c1
parasite % of control [14]: 144% (inactive) and 137% (inactive) and 97.1% (inactive)

CC1(C)CCC2=C(O1)c1ccccc1C(=O)C2=O
period change [15]: -0.24 h (inactive) | inhibition [11]: -5% (inactive) | fluorescence ratio (interference) [12]: 1 (inactive) | fold fluorescence [16]: 9.76 [at 206.4 µM] (inactive) | outcome [9]: inactive | z-score [1]: -1.29 (inactive) | inhibition ([2]; at 0.5 µM): -13.2% (inactive) and 14.9% (inactive) | inhibition [2, 21]: -55.4% and -11.7% | inhibition [2, 22]: -25.3% and 44% | inhibition [2, 23]: 96.9% and 102% | inhibition ([3]; at 0.5 µM): -39.7% (inactive) and -32.9% (inactive) | inhibition [3, 24]: -38.5% and -7.72% | inhibition [3, 25]: -39.4% and -35% | inhibition ([4]; at 0.5 µM): -12.2% (inactive) and -9.16% (inactive) | inhibition [4, 26]: 5.55% and -5.28% | inhibition [4, 27]: -34.7% and -19.2% | inhibition ([5]; at 0.5 µM): 12.3% (inactive) and 6.12% (inactive) | inhibition [5, 28]: -2.17% and 7.32% | inhibition [5, 29]: -10.2% and -8.62% | inhibition ([6]; at 0.5 µM): -21.3% (inactive) and -12.9% (inactive) | inhibition [6, 22]: -28.3% and -6.61% | inhibition [6, 23]: 89.1% and 88.9% | inhibition [7, 30]: 128% and 124% | inhibition ([7]; at 0.5 µM): 0.6% (inactive) and 6.57% (inactive) | inhibition [7, 31]: 129% and 128% | inhibition [8]: 16.9% (inactive) and 14.6% (inactive) | inhibition [8, 32]: 23.9% and 15.8% | inhibition [8, 33]: 20.7% and 18.1%

Clc1ccc(COC(Cn2ccnc2)c2ccc(Cl)cc2Cl)c(Cl)c1 (stereo not drawn)
survival [13]: 33.8 (inactive)

N#Cc1c(NC(=O)c2cccc3ccccc23)sc2c1CCCC2
percent of negative control (+Dex) [17]: 130% (inactive) | z-score [17]: 1.48 | z-score [18]: -1.07 (inactive) | z-score [19]: -1.04 (inactive)

COc1ccc2c(c1)CC[C@@H]1[C@@H]2CC[C@]2(C)[C@@H](NCCCCCCN3C(=O)C=CC3=O)CC[C@@H]12
fold fluorescence [16]: 12.8 [at 107.6 µM] (inactive)

C[C@H]1[C@H](O)O[C@@H]2O[C@@]3(C)CC[C@H]4[C@H](C)CC[C@@H]1[C@@]24OO3
remaining NAD [20]: 10 nM (inactive)

COc1cc2ncnc(Nc3cccc(Cl)c3)c2cc1OC
period change [15]: 0.545 h (inactive) | survival [13]: 138 (inactive) | parasite load remaining [10]: 63.9% (inactive) | viability [10]: 78.3% | inhibition [11]: 0% (inactive) | fluorescence ratio (interference) [12]: 1 (inactive) | fold fluorescence [16]: 5.72 [at 142 µM] (inactive) | outcome [9]: inactive | z-score [1]: 1.23 (inactive)

CNc1nccc(-c2cccnc2Oc2cc(C(=O)Nc3cccc(C(F)(F)F)c3)ccc2C)n1
liver cell % of control [14]: 245% and 255% and 102% | parasite % of control [14]: 0.405% (inactive) and 0.413% (active) and 75.6% (inactive)

CC(C)=CCC/C(C)=C/CC/C(C)=C/CSc1ccccc1C(=O)O
period change [15]: -0.01 h (inactive)

CC(=O)Oc1cc2c(s1)CCN(C(C(=O)C1CC1)c1ccccc1F)C2 (stereo not drawn)
remaining NAD [20]: 10 nM (inactive) | z-score [1]: -1.04 (inactive)

Nc1cccc(-c2cc3c(Oc4cccc(O)c4)ncnc3[nH]2)c1
parasite load remaining [10]: 28.2% (inactive) | viability [10]: 64.3%

Nc1ccn([C@@H]2O[C@H](CO)[C@@H](O)C2(F)F)c(=O)n1
parasite load remaining [10]: 8.34% (inactive) | viability [10]: 190% | z-score [1]: -1.98 (inactive)
